# UDG counterscr = counter-screen for AID inhibitors: uracil-DNA glycosylase inhibition; FRET deamination/UDG coupled assay, UDG read, 4 h; Potency, µM (highest dose often 115 µM), for inactives: at the highest dose activity change, negative = inhibition, usual class: inhibitors; 91,000 tested, 0.14% active; AID 1347430; also: nearly all actives have a fitted effect of over 65% in size
# AID inhibitor = inhibitors of human activation induced cytidine deaminase; Potency, µM (series often up to 115 µM), most hits filed as inhibitors; 91,000 tested, 0.32% active; AID deamination FRET fluorescence, UDG-coupled, 4 h; also: nearly all actives have a fitted effect of over 25% in size
# Target sequence (Q9GZX7 whole entry, looked up): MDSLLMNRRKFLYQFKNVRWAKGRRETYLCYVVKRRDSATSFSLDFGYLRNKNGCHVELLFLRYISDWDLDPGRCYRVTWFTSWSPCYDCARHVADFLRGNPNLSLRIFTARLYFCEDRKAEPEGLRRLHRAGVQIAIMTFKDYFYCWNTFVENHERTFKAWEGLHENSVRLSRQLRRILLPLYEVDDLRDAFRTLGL
# Numbers without * were called inactive; i = inactive; ? = inconclusive; ! = repeats disagree; [ ] = remark or other dose. A selection: hits, their analogues and other compounds. The true share with any hit is near 0.4%. Calls follow the shape of the dose curve; as a rule, active = well fitted curve in the direction sought with a large enough effect; inconclusive = small, poorly fitted or top-dose-only effect, or another doubt; inactive = no such curve, though single readings can be large; an effect the other way counts as inactive or inconclusive. % is scaled to controls: 0 for no effect and ±100 for the full control effect; potency is read from the fitted curve at half-maximal effect.
SMILES,UDG counterscr,AID inhibitor
CCc1c(C)sc(NC(=O)C(F)(F)F)c1C#N,3.8%,i
COc1ccc(S(=O)(=O)N(CC(=O)NCc2ccccc2)c2ccc(C)cc2)cc1OC,-7.9%,i
Cc1ccc2nc(Cl)c3cc(C(=O)NCCCN(C)Cc4ccccc4)sc3c2c1,79.4µM*,?
COc1ccc(NC(=O)CSc2nc3ccccc3nc2N2CCOCC2)c(OC)c1,-8.4%,?
OCC1O[C@H]([S-])[C@H](O)[C@@H](O)[C@@H]1O.[Au+] (stereo partly specified),3.3%,25.1µM*
COC(=O)c1ccc(CNC(=O)CCl)cc1,-0.8%,i
CCOC(=O)Nc1cccc(N2CCn3c(nc4ccccc43)C2)c1,-3.6%,i
Cc1ccc(C2N3CC4(C)CN2CC(C)(C3)C4=O)cc1 (stereo unspecified),-8.7%,i
CCc1cccc2c(C(=O)C(=O)NCc3ccc(OC)cc3)c[nH]c12,-2.3%,i
CCc1ccc(NC(=O)C2CCCN(S(=O)(=O)c3ccc(F)cc3)C2)cc1 (stereo unspecified),-0.7%,i
FC(F)(F)c1cccc(Nc2nc(CN3CCOCC3)nc3sc4c(c23)CCCC4)c1,-12.4%,i
Cc1cccc(NC(=O)Cn2c(=O)oc3cc(S(=O)(=O)N4CCCCCC4)ccc32)c1,-12.3%,i
CCSC1=N/C(=C\c2ccc(OC)c(C)c2)C(=O)S1,-10.9%,i
Cc1cc(-n2c(C)nc3ccccc3c2=O)ccc1NC(=O)c1ccccc1[N+](=O)[O-],-14.2%,i
Cc1ccc(/C=C/c2onc(C)c2S(=O)(=O)N2CCC(C(=O)N3CCC(N(C)C(C)C)CC3)CC2)cc1,-19.5%,44.7µM*
Cc1nc2nc(SCC(=O)NCc3ccccc3Cl)nn2c(C)c1Cc1ccccc1,0.2%,?
COc1cc(C(=O)Nc2ccc(OCc3cc(=O)n4cccc(C)c4n3)cc2)cc(OC)c1OC,-2.5%,22.4µM*
CC(=O)c1ccc(N2CCN(C(=O)C3CCN(S(=O)(=O)c4c(C)noc4/C=C/c4ccc(C)cc4)CC3)CC2)cc1,0.9%,i
COc1ccccc1OCCSc1nc(-c2ccc(C(C)(C)C)cc2)nc2cc(=O)[nH]n12,-27.3%,79.4µM*
Cc1nn2c(=O)cc(COC(=O)c3ccc(NC(=O)C4CCCCC4)cc3)nc2s1,-13.7%,44.7µM*
Cc1cccc(N2CCN(C(=O)c3cc4c(=O)n(C)c5ccccc5c4s3)CC2C)c1 (stereo unspecified),-10.1%,i
Cc1cc(-n2c(C)nc3ccccc3c2=O)ccc1NC(=O)c1cccc([N+](=O)[O-])c1C,89.1µM*,i
CCNCC(=O)OCC,0.8%,i
CC(C)CN(CC(C)C)CC(O)Cn1cc(/C=C/C(=O)c2ccccc2)c2ccccc21 (stereo unspecified),-16.1%,?
COC(=O)C(=O)CC(=O)c1ccc(N2CCOCC2)cc1,-3.0%,i
SMILES,UDG counterscr,AID inhibitor
Cc1ccc(Cl)cc1NC(=O)Nc1cn(CC(C)C)c(=O)c2ccccc12,0.4%,79.4µM*
Cc1ccc(Cn2ccnc2SCC(=O)Nc2ccc3c(c2)OCO3)cc1,?,79.4µM*
CCCN(CCC)CC(O)Cn1cc(/C=C/C(=O)c2ccc(OCC)cc2)c2ccccc21 (stereo unspecified),-23.7%,35.5µM*
CCC1=Nc2cc(C(=O)N3CCC(C)CC3)ccc2Sc2ccc(C)cc21,-12.9%,31.6µM*
COc1cc(OC)c(OC)cc1/C=C1\Oc2cc(OC(=O)C(C)(C)C)ccc2C1=O,-5.3%,i
CCCc1cc(=O)oc2cc(OS(=O)(=O)c3ccc(F)cc3Cl)ccc12,-5.1%,i
CCOC(=O)c1c(C)[nH]c(C(=O)OC(C)C(N)=O)c1C (stereo unspecified),-1.7%,i
NC(=S)N/N=C1\C2C3C(Br)C4C5CC(C1C53)C24 (stereo unspecified),-8.2%,i
Cc1nc2nc(SCC(=O)N(C)Cc3ccccc3)nn2c(C)c1Cc1ccccc1Cl,-15.3%,44.7µM*
O=C1OC2OCCCC2C1Nc1ccc(I)cc1 (stereo unspecified),-0.8%,i
CCN(CC)C(=O)CSc1nc(-c2ccccc2F)nc2c1Cc1c(CO)cnc(C)c1O2,4.9%,28.2µM*
O=Cc1cc(Cc2ccccc2Cl)cc(Br)c1O,-13.5%,35.5µM*
Cc1nc2cccnc2n1C1CCN(S(=O)(=O)c2ccc(Cl)cc2)CC1,?,i
C=CC[N+]1(CC#Cc2ccc(C#CC[N+]3(CC=C)CCOCC3)cc2)CCOCC1,-1.7%,i
CN(CCCNC(=O)c1ccccc1)CC(F)(F)F,7.6%,i
COc1ccc(-c2nn(C)c3sc(C(=O)N4CCN(c5ccccc5F)CC4)cc23)cc1OC,89.1µM*,?
Cc1oc(-c2ccc(Cl)cc2)nc1CS(=O)CC(=O)N1CCN(c2cccc(C(F)(F)F)c2)CC1 (stereo unspecified),-11.1%[57.5 µM],?
COc1ccc(-n2c(=O)c3c4c(sc3n(Cc3ccc(C(C)(C)C)cc3)c2=O)CCC4)c(OC)c1,?,35.5µM*
COc1ccc(S(=O)(=O)N(CC(=O)NC(C)c2ccccc2)c2ccc(C)cc2)cc1OC (stereo unspecified),?,44.7µM*
CN(C)CCCNC(=O)CNc1nc(Cl)nc2nc[nH]c12,37.4%,i
CCCCCCCc1c(C(=O)O)c2ccccc2c2ccccc12,2.6%,i

# High-throughput results (PubChem BioAssay)
